The record followed here is PubChem BioAssay (Tox21).

Each structure is given as a SMILES string. Records with an inconclusive call do not appear. Active and inactive are the calls of the source. No rule for the calls is given here.
Potency is read from the fitted curve at half-maximal effect.

The assay is described as follows: qHTS assay to identify small molecule antagonists of the estrogen related receptor signaling pathway with the pleiotropic PPARgamma coactivator (PGC) from Tox21 10K library (AID 1224841). Also: actives are mostly falling curves and most rising ones were filed inactive; nearly all actives have a fitted effect of over 50% in size. The settings on record: PGC/ERR reporter cell line, ONE-Glo luciferase, 18 h; series mostly up to 92.4 µM. An excerpt:
U.S. Tox21 Program National Center for Advancing Translational Sciences [NCATS] NIH Chemical Genomics Center [NCGC] U.S. Environmental Protection Agency [EPA] National Institutes of Environmental Health Sciences [NIEHS] National Toxicology Program [NTP] U.S. Food and Drug Administration [FDA] Tox21 Assay Overview: Estrogen related receptors (ERRs), the first orphan nuclear receptors discovered, play an important role in the control of cellular energy metabolism. ERRs are required for high-energy production in response to the environmental challenges. The pleiotropic PPARgamma coactivator (PGC) is a major partner of ERR and a key regulator in energy homeostasis. Together they have been implicated in the etiology of metabolic disorders such as Type 2 diabetes and metabolic syndrome. ERR-alpha was also identified as an adverse marker for breast cancer progression; ERR-alpha-positive tumors have a poor prognosis. To screen and to identify environmental compounds that perturb the ERR and PGC/ERR signaling pathways could provide valuable information for potential therapeutic or preventive measures in the treatment of metabolic disease. For identifying PGC/ERR antagonists, PGC/ERR cell line (provided by NTP) has been used to screen Tox21 10K library.
Tox21 Assay Protocol Summary: The PGC/ERR cells were dispensed at 2,000 cells/5 ul/well in 1536-well white plates using a Multidrop dispenser. After the assay plates were incubated at a 37 C/5% CO2 incubator for 6 hours, 23 nL of compounds dissolved in DMSO, positive and negative controls or DMSO only was transferred to the assay plate by a pin tool. The plates were incubated at 37 C for 18 hours. 4 ul/well of One-Glo reagent was added into the assay plates using a Flying Reagent Dispenser. After 30-minute incubation at room temperature, the luminescence intensity in the plates was measured using a ViewLux plate reader.
Background: In qHTS, concentration-response curves come from the screen itself.
As to `CC(c1ccccc1)(c1ccc(O)cc1)c1ccc(O)cc1`, the Potency is 34.4 µM (active).
The figure for `CC1COC(Cn2cncn2)(c2ccc(Oc3ccc(Cl)cc3)cc2Cl)O1` (stereo unspecified) is 8.63 µM (active); for `COc1cc(OC)c(OC)cc1C=O` it is 21.9 µM (active).
With `O=C(O)/C=C\C(=O)O`, the Potency entry was “inactive”.
For the compound `Oc1c(I)cc(I)cc1I`, the Potency was 61.1 µM (active).
`COc1ccc(C(c2ccc(OC)cc2)C(Cl)(Cl)Cl)cc1`: the Potency is 8.58 µM (active).
Regarding `Nc1ccc([N+](=O)[O-])cc1`, the Potency result is “inactive”.
As for `CO/C=C(/C(=O)OC)c1ccccc1Oc1cc(Oc2ccccc2C#N)ncn1`, the Potency was 16.4 µM (active).
With `c1ccc2c(c1)Sc1ccccc1N2CC1CN2CCC1CC2` (stereo unspecified) the entry was “inactive”; with `Cc1cc(C(C)(C)c2ccc(O)c(C)c2)ccc1O`, 9.23 µM (active); with `O=C(O)/C=C/C(=O)O`, “inactive”.
Take `ClC1=C(Cl)[C@]2(Cl)[C@@H]3[C@@H](Cl)[C@H]4O[C@H]4[C@@H]3C1(Cl)C2(Cl)Cl`: the Potency result was “inactive”.
As to `O=C(Nc1ccccc1-c1ccc(Cl)cc1)c1cccnc1Cl`, the Potency is 64.8 µM (active).
As for `CCN(CC)C(=O)Cl`, the Potency entry was “inactive”.
The figure for `Cc1ccc(N(SC(F)(Cl)Cl)S(=O)(=O)N(C)C)cc1` is 24.3 µM (active); for `Cc1nnc2n1-c1sc(CCc3ccc(CC(C)C)cc3)cc1C(c1ccccc1Cl)=NC2C` (stereo unspecified) it is 10.6 µM (active).
For the compound `CC(N)C(=O)OC(C)(C)Cc1ccc(Cl)cc1` (stereo unspecified), the Potency entry is “inactive”.
With `Cc1cc(C)c(C(=O)P(=O)(c2ccccc2)c2ccccc2)c(C)c1` the figure was 54.5 µM (active); with `O=C(c1ccccc1)C(Cl)Cl`, 68.6 µM (active); with `CCC1C(=O)OCC1Cc1cncn1C` (stereo unspecified), “inactive”.
With `CCn1cc(C(=O)O)c(=O)c2ccc(C)nc21` the entry was “inactive”.
